# Experimental data reported in the supplement of paper PMC8699584.
# Values joined by “and” are separate entries in the source; they are usually repeats but may differ in a detail not shown here. Equal values may be shown once. Where a name gives a salt, the structure may show the parent alone. ± gives the standard deviation of the averaged measurements.
# Test system: Molm13
# Assay: cell viability relative to DMSO control (bortezomib = 0%); higher = less growth inhibition
# Settings: 10 nM; 72 h
# Method in brief: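 Acute myeloid leukemia cells, 1000 per well in 50 µL, were incubated for 72 h on 384-well plates with 679 approved and investigational compounds, each at a single 10 nM dose. Viability was read by CellTiter-Glo luminescence. Values were expressed as percentages through per-plate linear regression against DMSO-treated (100%) and positive-control-treated (0%) cells.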
row,Compound,cell viability
1,O=C(Nc1cccc(Nc2ncc(Br)c(NCCc3cnc[nH]3)n2)c1)N1CCCC1,73 ± 3.7%
2,CN(C)C/C=C/C(=O)Nc1ccc(C(=O)Nc2cccc(Nc3ncc(Cl)c(-c4c[nH]c5ccccc45)n3)c2)cc1,88 ± 18%
3,COc1ccc(COc2ccc(Cc3cnc(N)nc3N)cc2OC)cc1,110 ± 17%
4,CC(C)(C)n1nc(-c2cccc3ccccc23)c2c(N)ncnc21,95.9 ± 9.6%
5,CCN(CC)CCNC(=O)c1c(C)[nH]c(/C=C2\C(=O)Nc3ccc(F)cc32)c1C [Sunitinib],111 ± 26%
6,COc1cc2ncnc(Nc3cccc(Cl)c3)c2cc1OC,98.7 ± 14%
7,COCCOc1cnc2ccn([C@H](C)c3nnc4c(F)cc(-c5cnn(C)c5)cn34)c(=O)c2c1,104 ± 13%
8,c1ccc(-c2[nH]ncc2-c2ccnc3ccccc23)nc1,102% and 105%
9,O=c1sn(-c2cccc3ccccc23)c(=O)n1Cc1ccccc1 [Tideglusib],116 ± 9.5%
10,O=C(Nc1cccnc1)c1cc(-c2ccnc(F)c2)ccc1OCc1ccccc1,101 ± 20%
11,CC[C@@](C)(Nc1ccnc(-c2c[nH]c3ncccc23)n1)C(=O)NCC(F)(F)F [Decernotinib(VX-509)],98.6 ± 1.4%
12,Nc1nccc(Oc2ccc3c(C(=O)Nc4cccc(C(F)(F)F)c4)cccc3c2)n1,94.7 ± 6.4%
13,O=C(Nc1ccc(-c2ccnc(Nc3ccc(N4CCOCC4)cc3)n2)cc1)C1CCCN1 (stereo not given),107 ± 16%
14,Cc1cc(O)c2c(c1)C(=O)c1cc(O)cc(O)c1C2=O [Emodin],91.2 ± 7.2%
15,CNC(=O)c1ccc(C)c(-n2c(C)cc(OCc3ccc(F)cc3F)c(Br)c2=O)c1,97.9 ± 3.1%
16,CC(C)(C)n1nc(Cc2cccc3ccccc23)c2c(N)ncnc21,106 ± 29%
17,CONC(=O)c1ccccc1Nc1cc(Nc2cc(C)nn2C(C)C)ncc1Cl,105 ± 9.6%
18,Cc1nc2ccc(-n3ncc(C(=O)c4cc5ccccc5[nH]4)c3N)cc2[nH]1,114 ± 3.2%
19,O=C1NCCc2[nH]c(-c3ccncc3)cc21,115 ± 14%
20,CNc1nc(Nc2cn(C(C)(C)C#N)nc2C)ncc1C(F)(F)F,109 ± 2.8%

row,Compound,cell viability
1,COc1cc(Nc2ncc(F)c(Nc3ccc4c(n3)N(COP(=O)(O)O)C(=O)C(C)(C)O4)n2)cc(OC)c1OC [R788 (Fostamatinib) Disodium],92 ± 3.9%
2,COc1cc(Nc2ncc(F)c(Nc3ccc4c(n3)NC(=O)C(C)(C)O4)n2)cc(OC)c1OC [R406 free base],101.7 ± 0.97%
3,CO[C@@H]1[C@H](N(C)C(=O)c2ccccc2)C[C@H]2O[C@]1(C)n1c3ccccc3c3c4c(c5c6ccccc6n2c5c31)C(=O)NC4 [PKC-412(Midostaurin)],95.04 ± 0.94%
4,CC(C)(C)c1nc2c3cc[nH]c(=O)c3c3cc(F)ccc3c2[nH]1 [Pyridone 6],99.5 ± 18%
5,COc1ccc2cc1Oc1ccc(cc1)C[C@H]1c3cc(c(OC)cc3CCN1C)Oc1c(O)c(OC)cc3c1[C@H](C2)N(C)CC3 [Fangchinoline],90.9 ± 1.6%
6,COc1cc2ncnc(Nc3ccc(O)cc3)c2cc1OC,116 ± 5%
7,O=C(c1ccc(F)c(F)c1Nc1ccc(I)cc1F)N1CC(O)([C@@H]2CCCCN2)C1 [Cobimetinib],87.1 ± 14%
8,COc1ccc(Cl)cc1NC(=O)Nc1cc(C)nc2ccccc12,129 ± 23%
9,COc1ccc([C@@H]2OC[C@H]3[C@@H]2CO[C@@H]3c2ccc(O[C@@H]3O[C@H](CO)[C@@H](O)[C@H](O)[C@H]3O)c(OC)c2)cc1OC [Forsythin],123 ± 20%
10,Cc1cc(Nc2ncc(Cl)c(Nc3ccccc3S(=O)(=O)C(C)C)n2)c(OC(C)C)cc1C1CCNCC1 [LDK378(Ceritinib)],110 ± 4.9%
11,C=CC(=O)Nc1cc2c(Nc3ccc(F)c(Cl)c3)ncnc2cc1OCCCN1CCOCC1 [Canertinib (hydrochloride)],93.9 ± 14%
12,COC(=O)Nc1nc2cc(C(=O)c3cccs3)ccc2[nH]1 [Nocodazole],112.8 ± 0.63%
13,N#C/C(=C\c1ccc(O)c(O)c1)C(=O)Nc1ccccc1,106 ± 6.4%
14,CN1C/C=C/CCOc2cccc(c2)-c2ccnc(n2)Nc2cccc(c2)C1,86.77 ± 0.29%
15,O=C(Nc1cc(Oc2cc(F)c(NC(=O)C3(C(=O)Nc4ccc(F)cc4)CC3)cc2F)ccn1)C1CC1 [Altiratinib(DCC2701)],106 ± 12%
16,O=C(NCc1cccc(O)c1)c1cc2cc(F)ccc2[nH]1,113 ± 3.2%
17,C[C@@H]1O[C@@H](Oc2c(-c3cc(O)c(O)c(O)c3)oc3cc(O)cc(O)c3c2=O)[C@H](O)[C@H](O)[C@H]1O [Myricetrin],89.1 ± 14%
18,COc1cc2ncnc(Sc3nnc(C)s3)c2cc1OC,127 ± 30%
19,CC(C)=CCC[C@](C)(O[C@@H]1O[C@H](CO)[C@@H](O)[C@H](O)[C@H]1O)[C@H]1CC[C@]2(C)[C@@H]1[C@H](O)C[C@@H]1[C@@]3(C)CC[C@H](O)C(C)(C)[C@@H]3[C@@H](O[C@@H]3O[C@H](CO)[C@@H](O)[C@H](O)[C@H]3O[C@@H]3OC[C@@H](O)[C@H](O)[C@H]3O)C[C@]12C [Notoginsenoside R1],110 ± 13%
20,CC1(C)CC(=O)C2=C(C1)NC(=S)NC2c1cccc(O)c1 (stereo not given) [Dimethylenastron],91 ± 2.6%
